# In ChEMBL document CHEMBL4513146, “CO-ADD screening of Karazin Kharkiv National University (Ukraine) compounds”:
# Results with a measured potency or affinity are listed apart.
# What was measured:
# Staphylococcus aureus = settings: Concentration 32 ug.mL-1;; ASSAY_TEST Inhibition of Bacterial Growth; detection method Absorption (OD600); MEDIA CAMHB; plate type 384well; NBS; CORNING #3640; time 18 hr
# Escherichia coli = settings: Concentration 32 ug.mL-1;; ASSAY_TEST Inhibition of Bacterial Growth; detection method Absorption (OD600); MEDIA CAMHB; plate type 384well; NBS; CORNING #3640; time 18 hr
Compound,Inhibition (Staphylococcus aureus) [%],Inhibition (Escherichia coli) [%]
CCOC(=O)c1ccccc1NC(=O)Cn1nc2c(Oc3cccc(OC)c3)nccn2c1=O,-10.31,1.57
CCOc1ccc(NC(=O)Cn2nc3c(Sc4ccc(C)cc4C)nccn3c2=O)cc1,0.32,-7.3
O=c1c2sccc2n2c(=O)n(Cc3cccc(Br)c3)nc2n1Cc1cccs1,-27.59,-23.42
CCCCOc1ccc(-c2cc3c4nnc(SCC(=O)Nc5cccc(C(C)=O)c5)n4ccn3n2)cc1,1.68,1.11
COC(=O)c1ccccc1NC(=O)Cn1nc2c(Oc3cccc(OC)c3)nccn2c1=O,-4.11,-21.29
Cc1ccc(CNC(=O)c2ccc3nn(CC(=O)Nc4ccc(C(F)(F)F)cc4)c(=O)n3c2)cc1,-2.47,-0.22
CCCNC(=O)Cn1nc2n(Cc3ccco3)c(=O)c3sccc3n2c1=O,2.17,-0.94
COc1ccc(CNC(=O)CSc2nnc3c4cc(-c5ccc(OC)cc5)nn4ccn23)cc1,4.43,0.23
COc1ccc(NC(=O)Cn2nc3c4cc(-c5ccc(OC)cc5)nn4ccn3c2=O)cc1,8.44,2.94
CC(C)c1nnc2c(=O)n(CC(=O)Nc3ccc(C#N)cc3)c3ccccc3n12,-0.41,-7.65
COc1ccc(N2CCN(C(=O)Cn3nc4ccc(-c5ccccc5)nn4c3=O)CC2)cc1,15.35,1.42
O=C(Cn1nc2c3cc(-c4ccccc4)nn3ccn2c1=O)N1CCCc2ccccc21,4.94,2.28
Cc1cccc(NC(=O)Cn2nc3nc(N4CCCCCC4)ccn3c2=O)c1C,7.24,-2.03
COc1ccccc1N1CCN(C(=O)CSc2nnc3c(=O)n(-c4ccc(F)cc4)ccn23)CC1,6.93,2.55
Cc1cc(C)cc(NC(=O)Cn2nc3c(N4CCCC4)nccn3c2=O)c1,12.35,-0.75
COc1ccc(N(Cc2cccc(F)c2)S(=O)(=O)c2ccc3nncn3c2)cc1,-9.11,1.35
